The campaign covered roughly 360,000 compounds. About 2,100 (0.58%) were called active. Many of the other results were omitted from the sample, so actives are more common in it than they were. Unmarked numbers belong to inactive results. No stated cut-off is given here; in the data, active means inhibition above about 36%; inactive means the rest.

92 compounds from PubChem BioAssay AID651699 (Sanford-Burnham Center for Chemical Genomics, 2012) can be followed below.

Chain of NEDD8-conjugating enzyme Ubc12 (Homo sapiens) + NEDD8-activating enzyme E1 regulatory subunit (Homo sapiens) (P61081 whole entry, looked up): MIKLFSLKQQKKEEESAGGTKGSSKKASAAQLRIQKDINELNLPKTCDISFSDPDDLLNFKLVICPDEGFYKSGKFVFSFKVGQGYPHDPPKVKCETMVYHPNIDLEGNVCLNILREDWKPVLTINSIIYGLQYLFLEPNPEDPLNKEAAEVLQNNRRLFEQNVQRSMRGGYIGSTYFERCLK
Chain of NEDD8-conjugating enzyme Ubc12 (Homo sapiens) + NEDD8-activating enzyme E1 regulatory subunit (Homo sapiens) (Q13564 whole entry, looked up): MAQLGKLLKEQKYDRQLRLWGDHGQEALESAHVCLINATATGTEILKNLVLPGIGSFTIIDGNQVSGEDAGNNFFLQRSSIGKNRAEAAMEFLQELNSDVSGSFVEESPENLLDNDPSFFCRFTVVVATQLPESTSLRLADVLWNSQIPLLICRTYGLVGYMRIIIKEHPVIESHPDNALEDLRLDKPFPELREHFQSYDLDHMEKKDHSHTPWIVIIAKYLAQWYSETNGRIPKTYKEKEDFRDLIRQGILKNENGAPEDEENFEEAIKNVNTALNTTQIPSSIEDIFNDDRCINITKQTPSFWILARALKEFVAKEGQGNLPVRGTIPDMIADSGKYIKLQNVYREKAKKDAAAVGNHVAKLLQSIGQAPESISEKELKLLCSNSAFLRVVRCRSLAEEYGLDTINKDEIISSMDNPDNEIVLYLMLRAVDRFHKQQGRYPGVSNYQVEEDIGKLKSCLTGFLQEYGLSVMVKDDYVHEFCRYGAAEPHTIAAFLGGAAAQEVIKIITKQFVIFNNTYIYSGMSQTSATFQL

This experiment concerns the target NEDD8-conjugating enzyme Ubc12 (Homo sapiens) + NEDD8-activating enzyme E1 regulatory subunit (Homo sapiens) (UniProt P61081+Q13564). Nature of the experiment: inhibitors of cullin neddylation, primary screen, biochemical, TR-FRET, uHTS, NAE and Ubc12 (AID 651699). The following applies: at 25 µM, stronger effect = higher value. (In TR-FRET formats the signal depends on donor and acceptor labels being close together.)
With `COc1ccc(N2CC(C(=O)N[C@@H](C)C(=O)N3CCCCC3)CC2=O)cc1` (some centres not stated), the inhibition is -5.41%. As to `Cc1c(Cl)cccc1NC(=O)[C@@]1(CC(=O)O)CC(/C=C/c2ccccc2)=NO1`, the inhibition is -0.33%. Next, `NNC(=O)c1oc2nc(-c3ccccc3)cc(-c3ccco3)c2c1N`: 51.2% (active); `CCCCN(C=O)c1c(CC)nc2c(OCc3ccccc3C(=O)OC)cccn12`: 8.99%; `O=C(N/N=C/c1ccoc1)c1ccc(Cl)cc1Cl`: 1.29%.

Consider `CCCn1c(C2CCCN2c2nc(-c3ccc(OC)cc3)cs2)nc2ccccc21` (configuration not stated), for which the inhibition is -26.8%. Regarding `CC1CCCCC1NC(=O)Cn1cnc2c1c(=O)n(C)c(=O)n2C` (configuration not stated), the inhibition was 5.44%. As for `Cc1ccc(NC(=O)COc2ccc(/C=N\NC(=O)c3cccnc3)cc2)cc1C`, the inhibition was 56% (active).

With `O=C(C[C@@H]1C/C=C\CCC(=O)OC[C@@H]2CCCN2C1=O)NCCO`, the inhibition was -13.4%. For `CC(C)c1ccc2oc(=O)cc(CN3CCN(Cc4ccccc4)CC3)c2c1`, the inhibition is 8.04%.

Regarding `O=C(NNC(=O)C1C2CCC(C2)C1C(=O)O)c1ccc(Cl)cc1` (configuration not stated), the inhibition was 2.72%.

For the compound `CCOc1cc(/C=N/NC(=O)c2cccc(S(=O)(=O)N3CCOCC3)c2)ccc1OCC(=O)N(C)C`, the inhibition is 6.83%.

With `CCOC(=O)c1cc(C(=O)Nc2ccc(S(=O)(=O)Nc3ccc(OC)cc3)cc2)nn1C`, the inhibition is -1.03%. In the case of `COCOCCn1cc(CN2CCS(=O)(=O)N(Cc3ccc(-c4ccc(OC)cc4)cc3)C(CC(C)C)C2=O)nn1` (configuration not stated), the inhibition is -8.33%. As to `CC(C)=CCc1ccc(O)c(=O)cc1C(C)C`, the inhibition is 1.77%.

For `CSCCC(NC(=O)c1ccc(Cl)cc1Cl)C(=O)NNC(=O)c1csc(N2CCOCC2)n1` (configuration not stated), the inhibition is 31%. In the case of `COc1ccc(Nc2ncc(C(=O)N3CCN(c4ccccc4OC)CC3)c3ccccc23)cc1`, the inhibition was 48.4% (active). `COC(=O)C1(O)CC(C(C)C)=NN1C(=O)c1ccc(Cl)cc1` (configuration not stated): the inhibition was 10.8%. On to `CC1(C)C2CC=C(/C=N/NC(=O)C3CC3)C1C2` (configuration not stated), for which the inhibition is -0.11%. On to `O=C(O)C(F)(F)C(NCc1ccccc1)c1ccccc1` (configuration not stated), for which the inhibition is -2.55%. For `COc1cc2cc(C(=O)N/N=C/c3cccc(OC)c3OC)[nH]c2cc1OC` the value was 40.2% (active); for `CCN1C(=O)/C(=C\N2CCOCC2)SC1=S`, -15.3%. For `O=C(Nc1c(-c2ccccc2)nc2c(Br)cc(Br)cn12)c1ccco1` the value was -168%.

Consider `O=C(CN1CCN(C2CCS(=O)(=O)C2)CC1)N1N=C(c2ccc(Cl)cc2)CC1c1ccco1` (configuration not stated), for which the inhibition is 3.58%.

In the case of `CCOc1ccc(N(C(=O)c2snc(C(N)=O)c2N)C(C(=O)NCC2CCCO2)c2c[nH]c3ccccc23)cc1` (configuration not stated), the inhibition is 7.52%. As for `C=CCn1c(COc2ccccc2C)nnc1SCC(=O)O`, the inhibition is -1.87%. Take `CCCCCN(C(=O)NC(=O)Nc1ccccc1C)S(C)(=O)=O`: the inhibition was -3.04%. With `C[N+](C)(C)CCNC(=O)c1cc[n+](Cc2ccccc2)c(/C=N/O)c1`, the inhibition is -22.5%.

Take `CC(CCO)Nc1nc2c([nH]1)c(=O)n(C)c(=O)n2C` (configuration not stated): the inhibition was 10.7%. With `c1ccc(-c2[nH]ncc2-c2nc3ccccc3[nH]2)cc1`, the inhibition is 44.3% (active). Turning to `COc1ccc(N2CCN(C(c3cc4ccc(C)cc4[nH]c3=O)c3nnnn3C3CCCC3)CC2)cc1` (configuration not stated), the inhibition is 8.39%. With `CC(=O)c1ccc(Nc2nc(C(N)c3ccccc3)cs2)cc1` (configuration not stated), the inhibition is 41.1% (active). For `CC(Oc1ccc(F)cc1)C(=O)Nc1ccccc1C(=O)NC1CC1` (configuration not stated), the inhibition was 4.37%. With `CCN(CC)c1ccc(/C=N/Nc2nc(C)cc(=O)[nH]2)cc1`, the inhibition is 42% (active). Regarding `CC(C)CN(C(=O)COC(=O)c1ccc(Cl)c(N)c1)c1c(N)n(Cc2ccccc2)c(=O)[nH]c1=O`, the inhibition was 30.6%.

For `CCOc1ccc(Cl)cc1-c1cc(C(=O)NCc2cccs2)[nH]n1`, the inhibition is -0.82%. For `CCOC(=O)C1=C(O)/C(=C/c2cc(C)n(-c3ccccc3)c2C)N=C1C` the value was 16.8%; for `CC1=C(C(=O)OCC2CCCCC2)C(c2ccc(F)cc2)NC(=O)N1` (configuration not stated), 10.3%; for `COc1ccccc1/C=C/C1=NC(=C\N(C)C)/C(=O)O1`, 54% (active).

For the compound `COc1ccc(C(=O)COC(=O)c2c(C)noc2C)cc1Cl`, the inhibition was -4.13%.

As to `NC(=O)Cn1c(=O)oc2ccccc21`, the inhibition is 4.87%. As to `Cc1cc(C(=O)OCC(=O)Nc2nnc(C(C)C)s2)c2ccccc2n1`, the inhibition is -11.2%.

Take `CCCN(c1ccc(C(C)C)cc1)S(=O)(=O)c1c(C)[nH]c(=O)[nH]c1=O`: the inhibition was -4.15%.

Regarding `CC1=CC2=NC(=O)/C(=C/c3coc4ccccc4c3=O)C(=N)N2O1`, the inhibition is -38.8%. Consider `CC(Oc1ccccc1[N+](=O)[O-])C(=O)N/N=C/c1ccoc1` (configuration not stated), for which the inhibition was -9.94%. Next, `O=C(Nc1ccc(Cl)cc1)C1Cc2c(-c3ccc4c(c3)OCO4)ccnc2O1` (configuration not stated): 25.3%; `Oc1ccccc1CNc1ncc(Br)cc1Br`: -3.76%; `O=C(COc1ccccc1Cl)N1N=C(c2cccs2)CC1c1ccco1` (configuration not stated): 39.1% (active). As to `Cc1ccc(C)c(NC(=O)COC(=O)CSc2ccccc2)c1`, the inhibition is 4.31%. For `Cn1c(N2CCOCC2)c(C=O)c2ccccc21`, the inhibition is 13.5%. Consider `CN(C)CCN=c1cc(-c2ccccc2)oc2ccc(Cl)cc12`, for which the inhibition was -18.1%. Regarding `C=CCCC(=O)Nc1nc(C)c(-c2csc(Nc3ccc(Cl)cc3)n2)s1`, the inhibition is -8.67%. On to `Cc1cc(C)c2cc(CN(Cc3cccs3)Cc3nnnn3CC3CCCO3)c(=O)[nH]c2c1` (configuration not stated), for which the inhibition is -8.71%. Take `NS(=O)(=O)c1ccc2nc(NC(=O)CS(=O)(=O)c3ccc(F)cc3)sc2c1`: the inhibition is 1.17%. On to `Cc1nn(-c2ccccc2)c(NC(=O)c2cccs2)c(-c2ccc(Cl)cc2)c1=O`, for which the inhibition was 5.28%. For `CCOc1ccc(/C=N/NC(=O)C(C)Sc2ccccn2)cc1OCC` (configuration not stated), the inhibition was -5.74%. For `CCOc1ccc2[nH]c(=O)c(C(c3nnnn3CCOC)N3CCOCC3)cc2c1` (configuration not stated) the value was 46% (active); for `CC(OC(=O)/C=C/c1ccccc1)C(=O)Nc1ccc(C(N)=O)cc1` (configuration not stated), 9.24%.

In the case of `Cc1cc(=O)[nH]c(SCc2ccc(Cl)cc2)n1`, the inhibition is -1.58%. Regarding `Cc1ccc(-n2ncc3c(Nc4cccc(C(=O)O)c4)ncnc32)cc1`, the inhibition was 38.5% (active). For the compound `CC1CCN(C(=O)CN(c2ccc(Oc3ccccc3)cc2)S(C)(=O)=O)CC1`, the inhibition was 0.77%. Turning to `COc1ccc([N+](=O)[O-])cc1NC(=O)COC(=O)/C=C/c1ccco1`, the inhibition is -34%. `COc1ccc2c(c1OC)C(=O)N(c1ccc(O)cc1)C2`: the inhibition is 14.7%. For the compound `C[N+](C)(C)CCNC(=O)c1c[nH]c2ccccc12`, the inhibition is 16.8%. For `O=C(CN1CCN(C(=O)C2CCCO2)CC1)Nc1c(Cl)cccc1Cl` (configuration not stated) the value was 10.6%; for `Cc1ccc2cc(C#N)c(NCCNC(=S)NCCCN3CCOCC3)nc2c1`, 50.7% (active); for `COc1ccc(CC(N)c2csc(NC(=O)NC(c3ccccc3)c3ccccc3)n2)cc1` (configuration not stated), -1.83%. With `COCCCNc1nc2ccccc2nc1NS(=O)(=O)c1ccc(F)cc1`, the inhibition is 37.4% (active). `CCOC(=O)C1CCCN(C(=O)C2CCN(S(=O)(=O)c3ccc(Cl)c(C(F)(F)F)c3)CC2)C1` (configuration not stated): the inhibition is -19.5%. As to `COc1ccc2c(c1)C(C)=CC(C)(C)N2C(=O)Nc1ccccc1`, the inhibition was 41.3% (active). As to `CCOc1ccc(NS(=O)(=O)c2ccc(C)c(C(N)=O)c2)cc1`, the inhibition is -4.92%. Consider `COc1cccc(Nc2nnc(SCC(=O)N3CC(C)OC(C)C3)s2)c1` (configuration not stated), for which the inhibition is -4.5%. As for `COC(=O)Cn1c(=NC(=O)CSCC(=O)Nc2cc(C)on2)sc2ccccc21`, the inhibition is 6.58%. With `CCC(C)(C(=O)NC1CCCC1)N(C(=O)CNC(C)=O)c1ccc(C)cc1` (configuration not stated), the inhibition was -5.51%.

Take `CC(=O)Cc1nsc(NC(=O)c2ccc(Cl)cc2Cl)n1`: the inhibition is 12.4%. Take `CCCCc1cc2c(s1)CCCC/C2=N/O`: the inhibition is -11.4%. On to `COc1ccc2oc(C(=O)NCC(Cc3ccccc3)N(C)C)c(C)c2c1` (configuration not stated), for which the inhibition was 43.3% (active). As to `C[C@H](O)[C@@H]1C(=O)N2CCc3c([nH]c4ccccc34)[C@@H]2C[C@@H]1N(C)C(=O)Nc1ccc(F)cc1`, the inhibition was 50.2% (active).

Regarding `Cc1ccc(CN(Cc2cccnc2)C(=S)Nc2cccc(Cl)c2C)cc1`, the inhibition was 1.43%. For `COc1ccc(/C=C(/NC(=O)c2ccccc2)C(=O)Nc2cccc(C(=O)O)c2)cc1` the value was -5.87%; for `COc1cc(NS(=O)(=O)c2ccc3ccccc3c2)c2ncccc2c1`, 50.3% (active). Consider `C[C@H](O)[C@@H]1C(=O)N2CCc3ccc(N4CCOCC4)cc3[C@@H]2C[C@@H]1N(C)C(=O)C(C)(C)C`, for which the inhibition was 22%.

Take `CC(C(=O)NC1CCCCC1)N1C(=O)c2cccc3cccc1c23` (configuration not stated): the inhibition was 39.6% (active).

Take `COCC(=O)N(C)[C@H]1C[C@H]2c3cc(Oc4ccccc4C)ccc3CCN2C(=O)[C@H]1[C@H](C)O`: the inhibition was 2.1%.

For the compound `O=C(NCc1cccnc1)Nc1cccc(NC(=O)NCc2cccnc2)c1F`, the inhibition was 2.41%. Turning to `COc1ccccc1N(C)S(=O)(=O)c1ccc(Cl)c(C(=O)Nc2ccncc2)c1`, the inhibition was 13.9%.

On to `O=C(O)C1C2C=CC(C2)C1C(=O)NCc1ccccc1` (configuration not stated), for which the inhibition was -4.12%.

With `COc1cc2ccccc2cc1C(=O)Nc1ccncc1`, the inhibition is 42.2% (active). In the case of `CCNC(=O)CN(c1ccc(C)cc1)S(=O)(=O)c1ccc(SC)cc1`, the inhibition is -3.17%. As for `CCC(C)(C)n1nnnc1C(c1cccs1)N1CCN(c2nc3ccccc3s2)CC1` (configuration not stated), the inhibition was 5%.

As to `Cc1cc(/C=C2/C(=N)N3C(=NC2=O)SN=C3S(C)(=O)=O)c(C)n1-c1ccccc1`, the inhibition was 44.8% (active). For `Cc1ccc(C2=NN(C(=O)COc3ncnc4ccccc34)C(c3ccco3)C2)cc1` (configuration not stated) the value was -119%.

As a reminder, the inhibition is the drop in the measured response relative to a control, in per cent.
